# Test results reported in paper PMC5540273 (PLoS ONE, 2017).
# Tests used:
# Conditions in all cases: concentration: 1 μM, replicates: in singlicate; n = 1
# BIKE = system: T1, BIKE
# T1 construct: gene BMP2K
# BLK = system: BLK
# BMPR1A = system: BMPR1A
# BMPR1B = system: BMPR1B
# BMPR2 = system: BMPR2
# BMX = system: BMX
# BRAF = system: BRAF
# BRK = system: T2, BRK
# T2 construct: gene PTK6
# BRSK1 = system: BRSK1
# BRSK2 = system: BRSK2
# 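Note: KINOMEscan kinase panel screen.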
SMILES,%Inh (BIKE),%Inh (BLK),%Inh (BMPR1A),%Inh (BMPR1B),%Inh (BMPR2),%Inh (BMX),%Inh (BRAF),%Inh (BRK),%Inh (BRSK1),%Inh (BRSK2)
COc1ccc(Nc2nccc(N3CCC(NC(=O)C(C)c4ccc(Cl)cc4)C3)n2)cc1 (stereo not shown) [GSK1379735],25%,33%,19%,0%,4%,27%,0%,0%,7%,0%
CCCCc1nn2ncccc2c1-c1ccnc(NC2CC2)n1 [GW684374],23%,0%,0%,0%,0%,4%,7%,0%,0%,0%
Cn1cnc2c(N)ncnc21 [SKF-97623],0%,0%,0%,0%,0%,0%,0%,0%,24%,0%
COc1ccc2cc(-c3nc(-c4ccccc4C(C)C)[nH]c3-c3ccncc3)ccc2c1 [SB-660566],0%,0%,17%,0%,5%,0%,6%,22%,4%,10%
CCn1c(-c2c(N)noc2C)nc2cnccc21 [SB-737856],22%,0%,0%,0%,3%,0%,0%,0%,6%,0%
Cc1nccc(-c2c(-c3ccc(F)cc3)ncn2CCCN2CCOCC2)n1.Cl [SB-282975],15%,12%,26%,8%,41%,31%,10%,13%,0%,17%
O=C(Nc1n[nH]c2nc(-c3ccco3)c(Br)cc12)C1CCN(Cc2ccccc2)C1.O=C(O)[C@H](O)[C@@H](O)C(=O)O (stereo not shown) [SB-742034],0%,0%,32%,10%,16%,0%,0%,9%,18%,37%
Cc1ccc(NC(=O)Nc2ccccc2F)cc1-c1ccc(C(=O)Nc2ccncc2)cc1 [GSK1398477],28%,51%,7%,0%,0%,29%,20%,34%,15%,13%
COc1ccc(-c2coc3ccc(-c4nnc(C)o4)cc23)cc1,0%,3%,18%,0%,0%,0%,0%,0%,0%,100%
Nc1nccc(-c2c(-c3ccc(F)cc3)ncn2C2CCN(Cc3ccccc3)CC2)n1 [SB-219980],0%,0%,0%,2%,0%,0%,0%,0%,0%,0%
CNc1nc(-c2ccc3c(N)n[nH]c3c2)cc(N2C[C@@H](C(=O)NC3CCCCC3)OC[C@H]2C)n1 [GSK2375584],24%,0%,0%,0%,0%,23%,0%,14%,14%,19%
Cn1cncc1C(=O)NC1CCN(c2ccnc(Nc3ccc(F)cc3)n2)C1 (stereo not shown) [GSK1379717],7%,0%,5%,0%,6%,0%,0%,0%,1%,0%
CCc1ccc(-c2ccc3c(c2)-c2n[nH]cc2S(=O)(=O)N3C)cc1,12%,9%,0%,0%,0%,0%,0%,0%,0%,4%
Cc1ccccc1Cn1ccn2c(=O)cc(N3CCOCC3)nc12 [GSK2269905],16%,10%,0%,0%,0%,3%,0%,22%,0%,98.6%
CCn1c(-c2ccccc2)nc2cnccc21 [SB-733416],28%,0%,0%,0%,10%,0%,49%,27%,0%,1%
O=c1cc(N2CCOCC2)nc2n(Cc3cccc(Cl)c3Cl)c3ccccc3n12 [GSK2299009],38%,50%,2%,0%,0%,1%,0%,17%,8%,22%
FC(F)(F)c1ccccc1-c1cc(-c2c[nH]nc2-c2ccccn2)ccn1 [GW679396],24%,1%,13%,0%,7%,0%,0%,20%,0%,0%

SMILES,%Inh (BIKE),%Inh (BLK),%Inh (BMPR1A),%Inh (BMPR1B),%Inh (BMPR2),%Inh (BMX),%Inh (BRAF),%Inh (BRK),%Inh (BRSK1),%Inh (BRSK2)
Cc1ccc(-c2nc(Nc3ccncc3)c3ccccc3n2)s1 [GSK189015],37%,29%,0%,0%,0%,23%,6%,4%,20%,0%
COc1cccc(NC(=O)Nc2ccc(C)c(-c3ccc(C(=O)Nc4ccncc4)cc3)c2)c1 [GSK1398474],26%,40%,0%,0%,0%,18%,30%,0%,12%,96.2%
Cc1c(Cn2c(C)c(C)n3c(=O)cc(N4CCOCC4)nc23)cccc1C(F)(F)F [GSK2328680],2%,29%,6%,0%,5%,14%,0%,6%,0%,0%
COc1cccc(C2=C(Nc3cc(Cl)c(O)c(Cl)c3)C(=O)NC2=O)c1 [SB-390767],21%,0%,0%,0%,1%,13%,0%,18%,7%,0%
COC(=O)c1cccc(NC(=O)NC2CCN(c3ccnc(Nc4ccc(F)cc4)n3)C2)c1 (stereo not shown) [GSK1379725],20%,26%,0%,0%,0%,0%,0%,8%,0%,0%
Fc1ccc(-c2nc3n(c2-c2ccncc2)CCS3)cc1 [GI98581],32%,45%,0%,0%,0%,12%,0%,13%,0%,0%
COc1cccc(CNC(=O)NC2CCN(c3ccnc(Nc4ccc(F)cc4)n3)C2)c1 (stereo not shown) [GSK1379723],19%,0%,0%,0%,3%,7%,10%,17%,0%,0%
COc1nccc(-c2c(-c3ccc(F)cc3)ncn2CCCN2CCOCC2)n1 [SB-282852],0%,0%,0%,0%,25%,0%,20%,0%,0%,0%
COc1ccc(Nc2nccc(N3CCC(NC(=O)C(C)c4ccc(Cl)cc4)CC3)n2)cc1 (stereo not shown) [GSK1379812],36%,5%,0%,0%,7%,28%,0%,0%,0%,13%
COc1cc2ncnc(Nc3cccc(Br)c3)c2cc1OC.Cl [GI230329],19%,79%,0%,0%,0%,10%,0%,10%,20%,14%
O=C(Nc1n[nH]c2cc(-c3ccsc3)ccc12)C1CC1 [SB-732932],54%,0%,27%,22%,32%,15%,9%,0%,59%,61%
Nc1ncnc2occ(-c3ccc4c(c3)CCN4C(=O)Cc3cc(F)ccc3F)c12 [GSK2645446],17%,14%,0%,0%,8%,12%,4%,8%,12%,0%
O=c1cc(N2CCOCC2)nc2n(Cc3ccccc3F)ccn12 [GSK2297428],0%,21%,0%,0%,0%,13%,0%,36%,0%,100%
CNc1cc(-c2ccc3c(N)n[nH]c3c2)nc(N)n1 [GSK2224810],74%,0%,16%,78%,5%,15%,0%,6%,2%,0%
COC(=O)C(Cc1ccccc1)NC(=O)NC1CCN(c2ccnc(Nc3ccc(F)cc3)n2)C1 (stereo not shown) [GSK1379714],17%,10%,0%,0%,22%,29%,0%,12%,0%,0%
CNC(=O)c1ccc(C)c(-n2c(C)cc(OCc3ccc(F)cc3F)c(Br)c2=O)c1,3%,0%,39%,0%,0%,0%,0%,0%,0%,0%
CC(=O)c1cccc(NC(=O)NC2CCN(c3ccnc(Nc4ccc(F)cc4)n3)C2)c1 (stereo not shown) [GSK1379710],25%,0%,0%,0%,10%,16%,0%,4%,6%,0%
